Lamin A splicing – LMNA splicing modulation | HeLa LMNA splicing GFP/RFP minigene ratio, 48 h | Potency, µM (top dose mostly 46.1 µM), for inactives: at the highest dose ratio change, negative = inhibition, hits mostly inhibitors | actives 0.01% (n = 200,000); active = well fitted inhibition curve with a large enough effect in the signal ratio, with a control signal flat, not every such curve was filed as active; inconclusive = small, poorly fitted or top-dose-only effect, or effect the other way, or a change in a side signal; the % refers to the signal ratio; note: potency is the fitted concentration of half-maximal effect
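S3 HeLa stable clones carrying a lamin A-EGFP splicing minigene plus DsRed2 were seeded at 600 cells/well in Opti-MEM with 2% FBS, pin-dosed and incubated 48 h at 37°C. Acumen cytometry (488 nm) gave the GFP/RFP total-intensity ratio.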
ALDH1A1 block – ALDH1A1 (human) enzyme inhibition; AID 1030; P00352; actives 7.3% (n = 220,000); Purified ALDH1A1, NADH fluorescence, propionaldehyde substrate; Potency, µM (top dose mostly 75.3 µM), for inactives: top-dose activity, negative = inhibition, actives largely listed as inhibitors;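 note: potency is the fitted concentration of half-maximal effect; plate controls were no enzyme wells and a reference inhibitor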
Target sequence (P00352 whole entry, looked up): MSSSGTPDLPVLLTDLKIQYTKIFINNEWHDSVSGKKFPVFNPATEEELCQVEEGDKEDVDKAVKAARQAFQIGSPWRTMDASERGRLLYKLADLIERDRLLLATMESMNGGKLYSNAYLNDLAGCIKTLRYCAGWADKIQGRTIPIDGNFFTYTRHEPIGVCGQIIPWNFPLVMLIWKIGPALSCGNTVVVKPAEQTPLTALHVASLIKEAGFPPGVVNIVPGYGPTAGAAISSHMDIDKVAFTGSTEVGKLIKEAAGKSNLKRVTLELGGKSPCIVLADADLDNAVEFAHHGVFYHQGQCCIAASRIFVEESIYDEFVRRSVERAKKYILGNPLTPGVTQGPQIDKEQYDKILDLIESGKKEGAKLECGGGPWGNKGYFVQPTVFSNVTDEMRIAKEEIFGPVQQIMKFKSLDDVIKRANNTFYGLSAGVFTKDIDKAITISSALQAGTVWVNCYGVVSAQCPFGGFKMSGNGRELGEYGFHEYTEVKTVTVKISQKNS
HPGD block – inhibitors of human 15-hydroxyprostaglandin dehydrogenase (HPGD) | P15428 | purified HPGD, NADH fluorescence kinetic, PGE2 substrate | AID 894 | actives 4.3% (n = 150,000) | Potency, µM, inactives show at the top dose activity change, negative = inhibition, most hits filed as inhibitors; note: potency is the fitted concentration of half-maximal effect
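20 nM HPGD preincubated 15 min at room temperature with compound in 50 mM Tris-HCl pH 8, 0.01% Tween 20. Started with 1 mM NAD+ and 30 uM prostaglandin E2; NADH fluorescence (360/450 nm) read 5 times over 30-s intervals, last minus first.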
IMPase inh – cell-permeable inhibitors of inositol monophosphatase (IMPase). P97697. CHO-M1 cells, IP1 accumulation, HTRF TR-FRET ratio. inhibition (IP1 accumulation), % at 46.1 µM. 120,000 tested, under 10 active; active = well fitted curve in the direction sought with a large enough effect in the signal ratio, not every such curve was filed as active; inconclusive = small, poorly fitted or top-dose-only effect, or a change in a side signal; inactive = no such curve, though single readings can be large or run the other way; the % refers to the signal ratio;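 note: cells stimulated with carbachol in lithium chloride buffer; plate controls were DMSO basal wells for no effect and reference inhibitor wells for full effect; higher means more IMPase inhibition seen as more IP1 and lower FRET ratio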
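CHO-M1 cells (CHO stably expressing M1 receptor), compound up to 46 uM final, stimulated with carbachol (50 uM as added) in buffer with 50mM LiCl, pH 7.4, 30 min at 37C. Cytosolic IP1 read by TR-FRET; AC50 from Hill fits.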
PNC inhibitor – inhibitors of perinucleolar compartment assembly; PC3M PTB-GFP, PNC prevalence imaging, 16 h; stronger effect = lower value; actives 3.1% (n = 140,000); activity change (PNC), negative = inhibition, % at 10 µM;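 active = readout at or below -70, meaning at least 70% loss of cells showing the perinucleolar compartment, a nuclear body marking cancer cells; inconclusive = readout between -30 and a set limit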;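 note: plate controls were DMSO wells for no effect and camptothecin positive control wells for full effect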
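PC3M cells stably expressing PTB-GFP, 750–1000 cells/well, treated 16 h at 37 °C with compound (23 nl of library stock), in duplicate. After paraformaldehyde fixation and Hoechst stain, imaged at 20x; PNC prevalence scored by image analysis.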
Luc counter – blocks Kinase-Glo luciferase, a counter-screen artifact | Q27757 | Kinase-Glo luciferase, ATP luminescence, 8 min | Potency, µM (series often up to 38.3 µM), for the others: at the highest dose activity change, negative = inhibition, hits mostly inhibitors | actives 0.28% (n = 200,000); active = well fitted inhibition curve with a large enough effect; inconclusive = small, poorly fitted or top-dose-only effect; note: potency is the fitted concentration of half-maximal effect; nearly all actives have a fitted effect of over 60% in size
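Inhibition of Kinase-Glo luciferase light generation was assessed at 10 uM ATP in pH 7.2 imidazole buffer, with luminescence measured after eight minutes at ambient temperature.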
An asterisk follows results filed as active; [ ] = another dose, or the depositor's remark. Only some compounds are listed: those with a hit (about 10% of all), similar ones and a draw of the others. Unless noted, calls come from the whole dose curve; as a rule, active = well fitted inhibition curve with a large enough effect (not every such curve was filed as active); inconclusive = small, poorly fitted or top-dose-only effect, or another doubt; inactive = no such curve, though single readings can be large or run the other way. Unless noted, % is set by controls: 0 for no effect and ±100 for the full control effect.

`COC(=O)CN1C(=O)N/C(=C/c2cc(Cl)c(OC)c(OC)c2)C1=O` gave ALDH1A1 block 3.98µM* and Luc counter 1.6%.
`CC(C)(C)c1ccc(C(=O)N/C(=C\c2cccs2)C(=O)NCc2ccco2)cc1` gave Lamin A splicing -2.6%, ALDH1A1 block 3.16µM*, IMPase inh -2.5 and PNC inhibitor -24.0.
Cc1ccc(-n2nnnc2CNC(=O)C(C)C)cc1C was read as Lamin A splicing -2.8%[46 µM].
Screening COc1ccc(N2CCN(C(=O)c3cccc(F)c3)CC2)c([N+](=O)[O-])c1 returned Lamin A splicing -2.3%[46 µM], ALDH1A1 block inconclusive and Luc counter 0.4%.
Sc1ccc2ccccc2c1CNCc1ccccc1 was read as ALDH1A1 block -8.4%[13.5 µM], HPGD block -6.6% and Luc counter -6.5%[7.66 µM].
`COC(=O)c1cc(OC)c(OC)cc1NC(=O)Cc1cccs1` gave ALDH1A1 block 3.16µM* and Luc counter -3.7%.
Screening O=[N+]([O-])c1cccc(-c2cn(-c3ccccc3)c(=S)[nH]2)c1 returned ALDH1A1 block -10.5% and Luc counter -1.5%.
Screening O=S(=O)(NCCCc1ccccc1)c1ccccc1 returned Lamin A splicing 2.9%, ALDH1A1 block inconclusive, HPGD block -10.1%, IMPase inh 3.6, PNC inhibitor 21.5 and Luc counter -1.6%.
Screening O=C(COC(=O)C1CC(=O)N(Cc2ccco2)C1)c1ccc(OC(=O)c2ccccc2)cc1 (centres undefined) returned Lamin A splicing -3.9%, ALDH1A1 block 14.1µM*, HPGD block 28.2µM*, IMPase inh 9.1, PNC inhibitor -3.2 and Luc counter -1.3%.
CCCc1nccn1S(=O)(=O)c1cc(Br)ccc1OC was read as Lamin A splicing -12.1%[46 µM].
`CCOC(=O)c1[nH]cnc1C(=O)Nc1ccccn1` gave Lamin A splicing -0.5%, ALDH1A1 block 0.251µM*, IMPase inh inconclusive and PNC inhibitor 27.5.
For COC(=O)c1c(-c2ccccc2)csc1NC(=O)c1c(-c2ccccc2)noc1C the results were Lamin A splicing inconclusive, ALDH1A1 block inconclusive, HPGD block inconclusive, IMPase inh 4.3, PNC inhibitor -112.5* and Luc counter 0.9%.
Cn1c(SCC(=O)c2ccccc2)nnc1-c1cnccn1 was read as Lamin A splicing -7.9%, ALDH1A1 block 20µM*, HPGD block -20.9%, IMPase inh 1.2, PNC inhibitor inconclusive and Luc counter 7.5%.
Screening Cc1nn(C(=O)COc2ccccc2)c(C)c1Sc1ccccc1 returned IMPase inh -8.8.
`CCCCn1c(=O)nc2n(-c3ccc(OC)cc3)c3ccccc3cc-2c1=O` gave ALDH1A1 block 8.91µM* and Luc counter 3.5%.
Screening O=C(NCC(=O)N(Cc1cccs1)C(C(=O)NC1CCCCC1)c1ccco1)c1ccco1 (centres undefined) returned Lamin A splicing 3.6%, ALDH1A1 block 22.4µM*, HPGD block -3.6%, IMPase inh 14.9, PNC inhibitor 9.8 and Luc counter 2.8%.
`Cc1ccc(NC(=O)c2sc(-n3nc(C)c(CCC(C)C)c3C)nc2C)cc1C` gave Lamin A splicing 10.8%[46 µM].
